In the library only some 20% were active in any assay of this set; here they are far more common.
HCMV antiviral = blocks human cytomegalovirus replication; HFF cells, HCMV-luciferase reporter, 72 h; active compounds read low; activity change, negative = inhibition, % at 57.5 µM; actives 4.5% (n = 410,000); in the data active = activity change below about -60%; inconclusive = no clear call, values can overlap the other calls; inactive = above about -39%; also: % is scaled to controls: 0 for no effect and ±100 for the full control effect
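Screen run at 2 compound doses on HFFs infected with reporter HCMV, MOI 1 PFU/cell. Luciferase activity from cell lysates at 72 h post infection gave inhibition relative to buffer-only and Salinomycin wells.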
Pf growth 48h = P. falciparum growth inhibition at 48 hours (one generation). P. falciparum luciferase growth in erythrocytes, 48 h. Potency, µM (series often up to 28.7 µM), for inactives: top-dose activity change, negative = inhibition, actives largely listed as inhibitors. actives 5.9% (n = 310,000); also: potency is read from the fitted curve at half-maximal effect; % is scaled to controls: 0 for no effect and ±100 for the full control effect
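Erythrocytes infected with P. falciparum carrying an integrated firefly luciferase reporter (2% hematocrit, 0.1% parasitemia final) were exposed to compounds in RPMI 1640 with 0.5% Albumax at 37 C, 5% CO2. Growth inhibition was scored as reduced luminescence.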
CHX counter = affects cycloheximide protein synthesis inhibition readout, counter-screen. AID 2314. cell reporter, cycloheximide protein synthesis inhibition counterscreen. actives 12% (n = 300,000). max response, %; in the data active = max response mostly above about 13%, no sharp cut-off; inactive = mostly below about 14%; also: read at 38.3 µM for the half of the compounds with a filed dose; 0% is about no effect
Pf growth 96h = P. falciparum growth inhibition at 96 hour, primary screen for plastid delayed-death inhibitors; actives 6.9% (n = 320,000); Potency, µM (highest dose often 28.7 µM), inactives show top-dose activity change, negative = inhibition, most hits filed as inhibitors; AID 504834; P. falciparum luciferase reporter growth, 96 h; also: potency is read from the fitted curve at half-maximal effect; % is scaled to controls: 0 for no effect and ±100 for the full control effect
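Readout is luminescence from an integrated firefly luciferase in P. falciparum. Red cells, 2% hematocrit and 0.05% parasitemia final, were cultured with compound through two parasite generations (96 hours) at 37 C, 5% CO2.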
Shiga toxin inh = inhibitors of Shiga toxin in Vero cells; Vero cells, Shiga toxin protein synthesis inhibition reporter; inhibition, % at 38.7 µM; actives 9.2% (n = 290,000); AID 2315; in the data active = inhibition mostly above about 28%, no sharp cut-off; inactive = mostly below about 43%; also: 0% is about no effect
An asterisk follows results filed as active; ? = inconclusive; · = no result given; [ ] = another dose, or the depositor's remark. Unless noted, calls follow the shape of the dose curve; as a rule, active = well fitted inhibition curve with a large enough effect; inconclusive = small, poorly fitted or top-dose-only effect, or another doubt; inactive = no such curve, though single readings can be large or run the other way.

SMILES	HCMV antiviral	Pf growth 48h	CHX counter	Pf growth 96h	Shiga toxin inh
COC(=O)[C@@]12C[C@@H](CC(=O)NCCc3ccccc3OC)C(=O)N(Cc3ccco3)C1=CCC(C)(C)C2	0	·	·	·	·
COc1ccc(CNC(=O)c2noc(C(C)C)c2[N+](=O)[O-])cc1	-7	-9%	-1	1.9µM*	-10
COc1ccc(CCN2C(=O)/C(=C\c3ccco3)SC2=S)cc1OC	-96*	-9%	1	?	-6
COc1ccccc1Cc1c(-c2ccc(C#N)cc2)nc2c(C)cc(Br)cn12	16	·	·	·	·
Cc1ccc(O)c(C(=O)c2cc(C#N)c(=O)n(C(C)c3ccccc3)c2)c1 (stereo not drawn)	43	3.3µM*	-5	5.9µM*	31
CCN(CC)C(=O)c1sc2c(c1C)c(=O)n(-c1ccccc1)c(=O)n2Cc1c(C)cc(C)cc1C	5	·	·	·	·
COc1cn(CC(=O)Nc2cc(C)ccc2C)c(CN2CCCCC2)cc1=O	-13	·	·	·	·
O=C(Cc1csc(NC(=O)c2ccc(F)cc2)n1)NO	12	?	13	8.3µM*	18
COc1cccc(C(=O)N/N=c2\sc3ccccc3n2C)c1	-38	42%	15*	54%	20
S=C(NCc1cccnc1)Nc1cccc(Cl)c1	-6	?	1	?	-2
Cc1ccc(C2=NN(C(=O)CN3C(=O)c4ccccc4S3(=O)=O)C(c3ccco3)C2)cc1 (stereo not drawn)	9	?	2	15%	-9
Cc1ccc(S(=O)(=O)N2CCOCC2)cc1C(=O)N1CCN(S(=O)(=O)c2ccccc2F)CC1	33	·	·	·	·
CCOC(=O)N1CCN(S(=O)(=O)c2c(C)cc(C)cc2C)CC1	30	-11%	-1	31%	-4
CC(NC(=O)CCSCc1ccccc1F)c1ccccc1 (stereo not drawn)	47	16%	58*	?	65*
C=CCNc1nc(N2CCCC2)nc2ccccc12	-37	5.2µM*	-1	·	-7
COc1ccc(/C=C/c2c(-c3ccc(OC)cc3)oc(=O)c3cc(OC)c(OC)cc23)cc1	-11	·	·	·	·
CCCCCc1ccc(-c2cn(CC3CCCCC3)nn2)cc1	?	79%	0	12µM*	14
CC(=NNC(=O)CCC(=O)Nc1ccccc1Cl)c1ccco1	13	·	·	·	·
C#CCN(CC=C)C(=O)c1ccc2nc(C3CCCCC3)oc2c1	41	1%	19*	?	57
CCN(CC)CCCN(Cc1cc2cc(OC)c(OC)cc2[nH]c1=O)C(=O)Nc1ccccc1	-11	?	25	·	10
Cc1ccc(S(=O)(=O)N2CCN(c3ccccc3)CC2)cc1C(N)=O	1	-19%[5.75 µM]	-5	13µM*	-4
COc1ccc(C(=O)NCCS(=O)(=O)N(C)C2CCCCC2)cc1	-2	1%	·	?	·
CC1(C(=O)NS(=O)(=O)c2ccccc2C(F)(F)F)CCN1C(=O)CC1CCCC1 (stereo not drawn)	54	·	·	·	·
O=C(NC12CC3CC(CC(C3)C1)C2)N1CCC(O)CC1	27	?	-1	·	-8
c1ccc(/N=C2\N=C(Nc3ccccn3)c3ccccc32)nc1	-99*	·	·	·	·
SMILES	HCMV antiviral	Pf growth 48h	CHX counter	Pf growth 96h	Shiga toxin inh
O=C1CC(c2ccc(F)c(Br)c2)C2=C(CCCC2=O)N1 (stereo not drawn)	-102*	-18%	-2	-2%	-1
CCCSc1nnc(-c2ccccc2N)c(=O)[nH]1	19	50%	31	·	93*
C/C(=N\NC(=O)c1ccc(O)cc1)c1ccc(NC(=O)Cc2ccccc2)cc1	61	21%	36*	?	170*
Cc1cc2c(=O)n(Cc3ccco3)c(SCC(=O)c3ccc(Cl)s3)nc2s1	-65*	5.9µM*	16*	202%	29
C=CCN1C(=O)/C(=C\c2ccc(OC(=O)c3ccco3)c(OC)c2)SC1=S	-29	-26%	27*	?	41
CC(C)C[C@H]1CNC(=S)N1CC1CCCN1C[C@H](CC(C)C)N1C[C@H](Cc2ccc(O)cc2)N(CC2CCCCC2)C1=S (stereo partly drawn)	-98*	·	·	·	·
CCn1cc(C(=O)NCCCN(C)C)c(=O)c2cc(F)c(N3CCN(C)CC3)cc21	74	?	-4	-9%	-4
CC(=O)Nc1ccc2[nH]c(C)c(CC=C(Cl)Cl)c(=O)c2c1	51	19%	-2	·	-11
O=C(CSc1nnc(NC(=O)c2ccc3c(c2)OCO3)s1)NCc1ccco1	14	340%	23*	452%	35
O=C(CCCn1c2ccccc2c(=O)c2ccccc21)Nc1cccc(Cl)c1	-67*	·	·	·	·
Cc1ccc(C2=C(O)c3ccccc3C(=O)C2=O)cc1	4	?	-3	10%	-5
COc1cc(NC(=O)CCc2c(C)nc3c(c(C)nn3-c3ccccc3)c2C)cc(OC)c1OC	13	·	·	·	·
CCc1cccc(NC(=O)C2Cc3ccccc3N2C(=O)c2ccccc2)c1 (stereo not drawn)	-4	·	·	·	·
COc1ccccc1N1CCN(C(=O)C2CCN(S(=O)(=O)Cc3ccccc3)CC2)CC1	8	·	·	·	·
Cc1ccc(-n2c(CNc3cccc(Cl)c3)n[nH]c2=S)cc1	11	8.3µM*	8	81%	33
Cc1ccc(N(C(=O)c2csnn2)C(C(=O)NC2CCCCC2)c2ccccn2)c(C)c1 (stereo not drawn)	-62*	-8%	-4	9%	-11
COCCn1c(=O)c2c(nc3n2CCCN3Cc2ccccc2)n(C)c1=O	-23	-29%	-3	30%	-8
C#CCOCCOCCOCCNc1nc(N2CCOCC2)nc(N2CCN(C(=O)CCCCCCCCCCNC(=O)[C@@H]([C@H](C)CC)n3cc(CCCCCN)nn3)CC2)n1	25	1.2µM*	·	0.83µM*	·
O=C(NC1CCCCCC1)c1cc(S(=O)(=O)N2CCOCC2)ccc1F	0	16%	9	7%	16
CC1CCCC=CC2CC(OC(=O)CN(C)C)CC2C(O)C=CC(=O)O1 (stereo not drawn)	-98*	·	·	·	·
Cc1ccnc(SCC(=O)Nc2sc3c(c2C#N)CCCC3)n1	-39	?	14	-7%	37
CC1CCN(CCCNS(=O)(=O)c2ccc3c(c2)CCN3C(=O)C2CC2)CC1	15	8%	-2	?	-5
S=C(NCc1ccccc1)NCc1ccccc1Cl	-1	6%	9	?	-8
O=C(NCC1CC1)c1ccc2nc([C@@H]3O[C@H](CO)[C@H](O)[C@H](O)[C@H]3O)[nH]c2c1	-34	·	·	·	·
CC(C)(C)c1ccc(C2=NC(=O)C(CC(=O)O)S2)cc1 (stereo not drawn)	8	2.6µM*	13*	92%	31
O=C(c1ccoc1)N1CCC2(CCCN(Cc3ccc(F)c(F)c3)C2)C1 (stereo not drawn)	-3	?	11	12µM*	-6
Nc1ccccc1SCc1ccccc1Cl	-66*	30%	25*	46%	56*
C[C@@H]1C(=O)O[C@@H]1[C@@H](C)CO[Si](c1ccccc1)(c1ccccc1)C(C)(C)C	·	·	1	·	2
COC(=O)[C@@]12CCCN1[C@H](c1ccc(-c3ccccc3)cc1)[C@H]1C(=O)N(C)C(=O)[C@H]12	-10	10µM*	·	?	·

Screening data from PubChem.
